# From PubChem BioAssay
# FLuc counter = qHTS profiling assay for firefly luciferase inhibitor/activator using purifed enzyme and Km concentrations of substrates (counterscreen for miR-21 project) | purified FLuc, Km substrates, luminescence inhibition | Potency, µM (highest dose often 57.5 µM), usual class: inhibitors | hit rate 6.9% among 360,000; further: nearly all actives have a fitted effect of over 55% in size
# Target sequence (P08659 whole entry, looked up): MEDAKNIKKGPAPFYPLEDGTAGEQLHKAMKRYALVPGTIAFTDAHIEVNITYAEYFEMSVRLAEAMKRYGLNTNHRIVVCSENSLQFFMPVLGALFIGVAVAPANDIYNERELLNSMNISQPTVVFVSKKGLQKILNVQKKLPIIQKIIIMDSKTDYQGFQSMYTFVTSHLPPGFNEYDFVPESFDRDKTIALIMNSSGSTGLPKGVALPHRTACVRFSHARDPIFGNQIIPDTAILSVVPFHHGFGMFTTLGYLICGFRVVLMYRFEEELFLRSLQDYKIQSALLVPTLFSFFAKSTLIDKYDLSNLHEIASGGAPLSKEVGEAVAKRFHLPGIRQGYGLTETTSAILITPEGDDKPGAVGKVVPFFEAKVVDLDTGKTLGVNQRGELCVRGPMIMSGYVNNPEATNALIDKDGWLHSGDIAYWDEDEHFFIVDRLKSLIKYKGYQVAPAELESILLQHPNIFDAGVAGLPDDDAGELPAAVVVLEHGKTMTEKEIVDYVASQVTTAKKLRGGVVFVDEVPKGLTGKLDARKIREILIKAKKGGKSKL
#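 Purified P. pyralis luciferase, 10 nM final, with Km-level 10 uM D-luciferin and 10 uM ATP in 50 mM Tris acetate pH 7.5, 10 mM Mg acetate, 0.01% Tween-20, 0.05% BSA; 6-point qHTS titration about 60 µM downward; luminescence read.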
# ELG1 genotoxic = qHTS screen for small molecules that induce genotoxicity in human embryonic kidney (HEK293T) cells expressing luciferase-tagged ELG1 | HEK293T ELG1-luciferase reporter, luminescence, 16 h | AID 504466, 2011 | hit rate 1.3% among 330,000 | Potency, µM (doses to about 46 µM), most hits filed as activators; further: nearly all actives have a fitted effect of over 60% in size
#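 Cells (2,000/well) expressing the ELG1-luciferase fusion are dosed by pin tool and kept 16 hr at 37 °C, 5% CO2. Signal comes from ONE-Glo luciferase reagent after 30 min at room temperature.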
# SMN2 splice up = qHTS Assay for Enhancers of SMN2 Splice Variant Expression; HEK293 SMN2-luciferase splicing reporter, luminescence, 30-36 h; AID 1458, 2008; hit rate 2.8% among 210,000; Potency, µM (highest dose often 46.1 µM), usual class: activators; further: nearly all actives have a fitted effect of over 55% in size
#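 HEK293 cells carry an SMN2 […]–luciferase reporter in which exon 7 inclusion puts luciferase in frame. Cells were plated 10-12 h before compound addition, then incubated 30-36 h at 37C. ONE-Glo luminescence was read; sodium butyrate at 4.5 mM final served as control.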
# Rab9 prom act = qHTS Assay for Rab9 Promoter Activators; AID 485297, 2010; Huh7 Rab9 promoter-luciferase reporter, luminescence, 24 h; Potency, µM (series often up to 9.22 µM), usual class: activators; hit rate 2.8% among 320,000; further: nearly all actives have a fitted effect of over 60% in size
#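 Quantitative HTS format; Huh7 Rab9-luciferase reporter cells (1500/well) receive compound 2 h post-plating, incubate 24 h at 37 °C, then get luciferase reagent for 10 min before luminescence reading.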
# NPC1 prom act = qHTS Assay for NPC1 Promoter Activators; Huh7 NPC1 promoter luciferase reporter, 24 h; Potency, µM (titrated, usually from 9.22 µM), most hits filed as activators; hit rate 2.4% among 320,000; further: nearly all actives have a fitted effect of over 60% in size
#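 Luminescence from an NPC1 promoter-driven luciferase reporter in stably transfected Huh7 cells was measured after 24 h compound treatment at 37 °C, followed by 10 min ambient incubation with luciferase detection reagent.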
# KinaseGlo FLuc = Counterscreen for Luciferase (Kinase-Glo TM) Inhibition. Luciferin 4-monooxygenase (Photuris pensylvanica), Q27757. Kinase-Glo luciferase, ATP luminescence, 8 min. Potency, µM (series often up to 38.3 µM), actives largely listed as inhibitors. hit rate 0.28% among 200,000; further: nearly all actives have a fitted effect of over 60% in size
#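 Kinase-Glo luciferase light output from ATP and luciferin was measured with 10 uM ATP, within the enzyme's linear range. Buffer: 50 mM imidazole pH 7.2, 50 mM KCl, 7 mM MgCl2, 0.01% Tween 20, 0.05% BSA; luminescence read after 8 min at ambient temperature.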
# Numbers stand for hits; . = inactive; ? = inconclusive; / = not tested or not shown; [ ] = another dose, or the depositor's remark. Rows were chosen to be rich in hits. Some 7.5% of all compounds tested hit in one or more screens of this group. The call rests on the fitted dose curve; in most records, active means well fitted curve in the direction sought with a large enough effect; inconclusive means small, poorly fitted or top-dose-only effect, or another doubt; inactive means no such curve, though single readings can be large; an effect the other way counts as inactive or inconclusive.
SMILES,FLuc counter,ELG1 genotoxic,SMN2 splice up,Rab9 prom act,NPC1 prom act,KinaseGlo FLuc
COc1cccc(C(=O)Nc2cccc(-c3nnc(-c4ccco4)o3)c2)c1,19µM,.,.,.,.,.
O=C(N/N=C/c1ccc[nH]1)c1cc2ccccc2cc1O,6.75µM,.,/,.,.,/
COc1ccc(-c2ccc(C(=O)C3CC3)cc2)cc1,1.51µM,2.91µM,/,1.78µM,2.82µM,/
c1ccc(-c2ccc(-c3csnn3)cc2)cc1,?,.,?,2µM,2.2µM,.
Cc1nn(Cc2ccccc2Cl)c(Cl)c1C(=O)NCCc1ccccc1,3.79µM,?,11.2µM,1.58µM,3.98µM,.
C/C=C/c1ccc2oc(-c3ccc(O)cc3)c(C)c2c1,/,/,?,/,/,.
COc1ccccc1NC(=O)c1oc2ccccc2c1NC(=O)c1cccc(OC)c1OC,.,/,.,/,/,/
O=C(Nc1ccc(F)cc1C(F)(F)F)C1CCN(c2ncccn2)CC1,.,/,.,/,/,/
CC1CCc2sc(C(=O)NCc3ccccn3)cc2C1 (stereo not given),19µM,18.3µM,/,?,.,/
CC(C)c1ccc(OCc2ccc(C(=O)N(C)C)o2)cc1,24µM,10µM,/,1.6µM,2.8µM,/
CCOC(=O)Cc1ccc(NC(=O)NCc2ccc3c(c2)CCN3C(=O)CC)cc1,.,/,/,/,/,/
C[C@@H](C(=O)O)c1ccc(C(=O)c2ccccc2)s1,/,/,.,/,/,.
CC(C)c1ccc(OCc2ccc(C(=O)NN3CCN(C)CC3)o2)cc1,?,?,14µM,2.5µM,2.2µM,.
CN(C)S(=O)(=O)c1ccc(C(=O)OCC(=O)NCc2ccccc2)cc1,.,.,.,.,.,.
COc1cc(Br)c(C2CC(=O)Nc3cc4c(cc32)OCCO4)cc1OC (stereo not given),.,/,.,/,/,/
CN1\C(=C/C=C/C=C/C=[N+](C)C)C(C)(C)c2ccccc21,8.5µM,.,.,.,.,11µM
O=S(=O)(Nc1ccc(N2CCOCC2)cc1)c1cc(Cl)ccc1Cl,.,.,/,.,.,/
COc1cc(/C=C2\C(=O)N(C)C(=S)N2C)ccc1O,.,.,.,.,.,.
Cc1nc(S(=O)(=O)N2CCN(c3cccc(Cl)c3)CC2)cn1C,.,/,/,/,/,/
COc1ccc(NCc2c(O)ccc3ccccc23)cc1,/,/,.[9.22 µM],/,/,.[7.66 µM]
N#C/C(=N\O)c1nc2ccccc2[nH]1,?,.,.,.,.,.
CC1(C)CC(=O)c2sc(N3CCCCC3)nc2C1,?,?,.,?,?,.
CCN(CC)S(=O)(=O)c1cc(C(=O)Nc2cc(C)[nH]n2)ccc1Cl,8.5µM,?,/,2.5µM,2.2µM,/
Cc1ncc(COC(=O)C(C)C)c2cc(C(=O)Nc3ccccc3C(F)(F)F)c(=O)oc12,.,/,/,/,/,/
Cc1ccc(/C=N/n2c(-c3ccco3)n[nH]c2=S)cc1,.,.,/,.,.,/
SMILES,FLuc counter,ELG1 genotoxic,SMN2 splice up,Rab9 prom act,NPC1 prom act,KinaseGlo FLuc
COc1cc(-c2nnc(SCC(=O)Nc3cccc(C#N)c3)o2)cc(OC)c1OC,.,/,/,/,/,/
COc1cccc(N2CC(O)=C(c3nc4ccccc4s3)C2=N)c1,21.3µM,?,?,.,.,.
COc1ccc(C(=O)N=c2sc3c(C)ccc(OC)c3n2C)cc1,0.6µM,0.46µM,4µM,?,?,13µM
O=C(Nc1ccc(N2CCCC2)c(Cl)c1)c1ccc([N+](=O)[O-])o1,7.6µM,.,.,?,?,?
Cc1cccc(OCCN2C(=O)C(=O)c3cc(C)ccc32)c1,12µM,?,.,.,.,.
O=C(NCc1cc([N+](=O)[O-])ccc1O)c1cccnc1Sc1ccc(Cl)cc1,?,6.51µM,/,.,?,/
CC1(C)CN=C(N(C(=O)Nc2ccccc2)c2ccccc2F)S1,.,.,/,.,.,/
Cn1c(COc2ccccc2Br)nc2ccccc21,6.7µM,10µM,/,?,2.5µM,/
Cc1ccc(CNC(=O)c2ccc3c(c2)N(Cc2ccccc2Cl)C(=O)CS3)cc1,.,/,.,/,/,/
COc1ccc(Nc2cc(Nc3ccc(OC)cc3)ncn2)cc1,.,.,/,.,.,/
COc1ccc(NC(=O)c2c(NC(=O)CCC(=O)O)sc3c2CCCCC3)cc1,.,.,/,.,.,.
O=Nc1ccc(NOC(=O)c2ccccc2)cc1,0.0953µM,.,.,.,.,10µM
CCCCNc1c(-c2cccc(SC(C)CC)c2)nc2ccc(Cl)cn12 (stereo not given),/,.,/,/,/,/
O=C(N/N=C/c1ccc(F)cc1)c1cccc(NC(=O)c2ccc(F)cc2)c1,8.5µM,.,/,?,.,/
COc1cc(/C=C/C(=O)c2c(O)cc(C)oc2=O)cc(OC)c1O,.,.,.,.,.,.
COc1cc(Cl)cc(/C=C/c2ccc3ccccc3n2)c1OC(C)=O,6.7µM,?,2.5µM,2.5µM,2µM,.
CCOC(=O)c1ccc(NC(=O)CC2C(=O)N(c3ccccc3)C(=O)N2Cc2ccc(C)cc2)cc1 (stereo not given),.,/,.,/,/,/
CCN1C(=O)[C@H]2[C@@H](c3ccc(-c4ccccc4)cc3)N3CCC[C@@]3(C(=O)OC)[C@H]2C1=O,?,.,/,.,.,/
N/C(=N\OC(=O)c1ccc(Br)cc1)c1ccncc1,4.78µM,?,?,?,?,.
CC(=O)c1cc2c(C)c(C(=O)c3ccccc3)oc2cc1O,0.54µM,?,.[1.84 µM],1.6µM,4µM,.
CCOc1cc(C(=S)N2CCCC2)ccc1OCC(=O)Nc1c(C)cc(C)cc1C,.,.,.,.,.,.
O=C(N/N=C/c1cccn1-c1ccc(O)cc1)c1cccc2ccccc12,.,.,/,.,.,/
O=C(Nc1c(C(=O)O)oc2ccccc12)c1ccc(C(F)(F)F)cc1,9.53µM,/,/,/,/,/
O=C(Nc1ccc2nc(-c3cccnc3)[nH]c2c1)c1ccco1,?,.,.,.,.,.
CCc1ccc(/C=C2\Oc3c(ccc(O)c3CN3CCN(C)CC3)C2=O)cc1,12µM,.,/,.,?,/
Cn1cc([N+](=O)[O-])c(C(=O)Nc2ccc3nc(-c4ccccc4)[nH]c3c2)n1,4.8µM,?,16µM,?,3.2µM,.
COc1ccc(C(=O)N2CCN(c3ncnc4c(-c5ccccc5)nsc34)CC2)cc1,.,.,.,.,.,.
